Experimental data as given in the supplement of paper PMC10849652.
Targets with a hit are over-represented here; the source holds about 8,800 in all. About 0.5% of all pairs of compound and target were hits. Unmarked numbers belong to inactive results.

What was measured:
Assay in all cases: log2 fold change, soluble protein after heating vs DMSO (PISA); higher = thermal stabilisation; K562 lysate, 10 uM; active = over 0.2 and 3.5 SD of the protein, either way, in both replicates (recomputed)
[1] = compound: CS(=O)(=O)CCNCc1ccc(-c2ccc3ncnc(Nc4ccc(OCc5cccc(F)c5)c(Cl)c4)c3c2)o1 [lapatinib]
Method in brief: (§1)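 K562 pellets were dounce-homogenised in PBS pH 7.4 containing 1 mM MgCl2, and the crude extract, at 1 mg/mL protein, was exposed to 10 μM compound for 30 min. Aliquots were heated for 3 min across 48°C-58°C, pooled, brought to 0.5% NP-40 at 4°C and spun at 21,000xg for 90 min, with the supernatant taken as soluble protein. TMTpro 16plex LC-MS/MS with equalised channel sums quantified that protein. Values are log-two fold changes in thermal stability relative to solvent controls, taken from duplicates.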

[2] = compound: CS(=O)(=O)N1CCN(Cc2cc3nc(-c4cccc5[nH]ncc45)nc(N4CCOCC4)c3s2)CC1 [pictilisib]
Method in brief: as §1

[3] = compound: C[C@@H](Oc1cc(-c2cnn(C3CCNCC3)c2)cnc1N)c1c(Cl)ccc(F)c1Cl [crizotinib]
Method in brief: as §1

[4] = compound: C[C@H](Nc1ncnc2nc[nH]c12)c1cc2cccc(Cl)c2c(=O)n1-c1ccccc1 [duvelisib]
Method in brief: as §1

[5] = compound: Cc1cc(Nc2cc(CN3CCOCC3)c3nc(C)c(Cc4ccc(Cl)cc4F)n3n2)n[nH]1 [gandotinib]
Method in brief: as §1

[6] = compound: Cc1cc(Nc2cc(N3CCN(C)CC3)nc(Sc3ccc(NC(=O)C4CC4)cc3)n2)n[nH]1 [tozasertib]
Method in brief: as §1

[7] = compound: Cc1ccc(-n2nc(C(C)(C)C)cc2NC(=O)Nc2ccc(OCCN3CCOCC3)c3ccccc23)cc1 [doramapimod]
Method in brief: as §1

[8] = compound: Cc1ccc(NC(=O)c2ccc(CN3CC[C@H](N(C)C)C3)c(C(F)(F)F)c2)cc1Nc1nccc(-c2cncnc2)n1 [bafetinib]
Method in brief: as §1

[9] = compound: Cc1cccc(CC(=O)N2CCc3c2ccc(-c2cn(C)c4ncnc(N)c24)c3F)n1
Method in brief: as §1

[10] = compound: Cc1cn(-c2cc(NC(=O)c3ccc(C)c(Nc4nccc(-c5cccnc5)n4)c3)cc(C(F)(F)F)c2)cn1 [nilotinib]
Method in brief: as §1

[11] = compound: Cc1nc(Nc2n[nH]c3c2CN(C(=O)N[C@H](CN(C)C)c2ccccc2)C3(C)C)c2sccc2n1
Method in brief: as §1

[12] = compound: Cc1nc(Nc2ncc(C(=O)Nc3c(C)cccc3Cl)s2)cc(N2CCN(CCO)CC2)n1 [dasatinib]
Method in brief: as §1

[13] = compound: Cc1ncc(-c2ccnc(Nc3ccc(S(C)(=O)=O)cc3)n2)n1C(C)C
Method in brief: as §1

[14] = compound: Cn1cc(-c2ccc3c(c2)CCN3C(=O)Cc2cccc(C(F)(F)F)c2)c2c(N)ncnc21
Method in brief: as §1

[15] = compound: Cn1cc(CNCC2CCN(c3ncc(C(=O)NO)cn3)CC2)c2ccccc21 [quisinostat]
Method in brief: as §1

[16] = compound: Cn1cncc1[C@@](N)(c1ccc(Cl)cc1)c1ccc2c(c1)c(-c1cccc(Cl)c1)cc(=O)n2C [tipifarnib]
Method in brief: as §1

[17] = compound: NC(=O)c1cnc(N[C@@H]2CCCC[C@@H]2N)nc1Nc1cccc(-n2nccn2)c1
Method in brief: as §1

[18] = compound: NC1(c2ccc(-c3nc4ccn5c(=O)[nH]nc5c4cc3-c3ccccc3)cc2)CCC1
Method in brief: as §1

[19] = compound: C[C@H](C1=CC=C(C=C1)C(=O)NC2=C3C=CNC3=NC=C2)N
Method in brief: as §1

[20] = compound: NC(=O)Nc1cc(-c2cccc(F)c2)sc1C(=O)N[C@H]1CCCNC1
Method in brief: as §1

Target: ROCK1 (UniProt Q13464)
UniProt Q13464, sequence (Q13464 whole entry, looked up): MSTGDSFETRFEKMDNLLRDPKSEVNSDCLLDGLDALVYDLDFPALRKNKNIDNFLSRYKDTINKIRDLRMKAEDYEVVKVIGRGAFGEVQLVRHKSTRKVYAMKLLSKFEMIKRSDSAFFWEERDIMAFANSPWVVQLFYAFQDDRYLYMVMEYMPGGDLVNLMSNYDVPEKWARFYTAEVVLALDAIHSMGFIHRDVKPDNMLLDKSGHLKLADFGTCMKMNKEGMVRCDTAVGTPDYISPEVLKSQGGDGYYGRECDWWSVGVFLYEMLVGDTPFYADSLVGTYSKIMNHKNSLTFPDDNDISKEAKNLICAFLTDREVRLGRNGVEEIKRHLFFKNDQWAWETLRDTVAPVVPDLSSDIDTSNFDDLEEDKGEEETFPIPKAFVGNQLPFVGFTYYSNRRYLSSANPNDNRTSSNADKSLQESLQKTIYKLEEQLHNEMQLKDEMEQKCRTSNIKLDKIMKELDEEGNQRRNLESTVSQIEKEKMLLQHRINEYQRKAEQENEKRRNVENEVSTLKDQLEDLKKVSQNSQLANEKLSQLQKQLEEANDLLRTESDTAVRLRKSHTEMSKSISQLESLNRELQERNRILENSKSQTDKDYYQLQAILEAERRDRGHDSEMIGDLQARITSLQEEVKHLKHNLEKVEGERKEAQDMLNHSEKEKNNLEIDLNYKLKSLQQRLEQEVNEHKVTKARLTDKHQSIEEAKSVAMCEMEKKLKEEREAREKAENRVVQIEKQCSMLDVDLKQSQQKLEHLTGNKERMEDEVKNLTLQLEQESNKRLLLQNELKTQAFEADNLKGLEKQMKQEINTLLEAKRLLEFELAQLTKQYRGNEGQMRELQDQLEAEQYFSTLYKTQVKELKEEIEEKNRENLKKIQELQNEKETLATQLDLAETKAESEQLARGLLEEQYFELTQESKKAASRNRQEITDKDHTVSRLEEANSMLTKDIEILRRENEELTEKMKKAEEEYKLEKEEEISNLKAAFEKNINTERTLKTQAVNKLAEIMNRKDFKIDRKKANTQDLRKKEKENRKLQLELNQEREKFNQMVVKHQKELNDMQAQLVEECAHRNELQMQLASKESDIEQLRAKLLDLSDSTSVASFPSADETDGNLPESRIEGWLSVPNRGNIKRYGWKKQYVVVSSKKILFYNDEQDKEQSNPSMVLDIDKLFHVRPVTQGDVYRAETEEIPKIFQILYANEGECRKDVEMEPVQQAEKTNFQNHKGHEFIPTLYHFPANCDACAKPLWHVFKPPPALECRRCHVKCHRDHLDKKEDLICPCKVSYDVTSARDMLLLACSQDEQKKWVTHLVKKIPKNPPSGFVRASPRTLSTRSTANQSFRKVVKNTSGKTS
- log2 fold change [1]: -0.003
- log2 fold change [2]: -0.021
- log2 fold change [3]: 0.011
- log2 fold change [4]: 0.006
- log2 fold change [5]: -0.04
- log2 fold change [6]: 0.027
- log2 fold change [7]: -0.025
- log2 fold change [8]: -0.016
- log2 fold change [9]: 0.031
- log2 fold change [10]: -0.013
- log2 fold change [11]: -0.001
- log2 fold change [12]: -0.004
- log2 fold change [13]: 0.006
- log2 fold change [14]: 0.011
- log2 fold change [15]: -0.01
- log2 fold change [16]: 0.001
- log2 fold change [17]: 0.009
- log2 fold change [18]: 0.013

Target: RAC2 (UniProt P15153)
- log2 fold change [1]: -0.057
- log2 fold change [2]: 0.016
- log2 fold change [3]: -0.018
- log2 fold change [19]: -0.05
- log2 fold change [4]: -0.026
- log2 fold change [5]: -0.025
- log2 fold change [6]: -0.062
- log2 fold change [7]: -0.014
- log2 fold change [8]: -0.042
- log2 fold change [9]: 0.031
- log2 fold change [10]: -0.025
- log2 fold change [11]: -0.076
- log2 fold change [12]: -0.068
- log2 fold change [13]: 0.015
- log2 fold change [14]: -0.093
- log2 fold change [15]: 0.021
- log2 fold change [16]: 0
- log2 fold change [20]: 0.001
- log2 fold change [17]: 0.04
- log2 fold change [18]: 0.017

Target: RETREG2 (UniProt Q8NC44)
- log2 fold change [1]: -0.051
- log2 fold change [2]: -0.037
- log2 fold change [3]: -0.074
- log2 fold change [19]: -0.052
- log2 fold change [5]: -0.052
- log2 fold change [6]: 0.025
- log2 fold change [7]: -0.005
- log2 fold change [8]: -0.141
- log2 fold change [9]: 0.122
- log2 fold change [10]: 0.363 (active)
- log2 fold change [11]: -0.135
- log2 fold change [13]: 0.055
- log2 fold change [15]: -0.084
- log2 fold change [16]: -0.076
- log2 fold change [20]: -0.016
- log2 fold change [17]: -0.012
- log2 fold change [18]: -0.022

Target: RMC1 (UniProt Q96DM3)
UniProt Q96DM3, sequence (Q96DM3 whole entry, looked up): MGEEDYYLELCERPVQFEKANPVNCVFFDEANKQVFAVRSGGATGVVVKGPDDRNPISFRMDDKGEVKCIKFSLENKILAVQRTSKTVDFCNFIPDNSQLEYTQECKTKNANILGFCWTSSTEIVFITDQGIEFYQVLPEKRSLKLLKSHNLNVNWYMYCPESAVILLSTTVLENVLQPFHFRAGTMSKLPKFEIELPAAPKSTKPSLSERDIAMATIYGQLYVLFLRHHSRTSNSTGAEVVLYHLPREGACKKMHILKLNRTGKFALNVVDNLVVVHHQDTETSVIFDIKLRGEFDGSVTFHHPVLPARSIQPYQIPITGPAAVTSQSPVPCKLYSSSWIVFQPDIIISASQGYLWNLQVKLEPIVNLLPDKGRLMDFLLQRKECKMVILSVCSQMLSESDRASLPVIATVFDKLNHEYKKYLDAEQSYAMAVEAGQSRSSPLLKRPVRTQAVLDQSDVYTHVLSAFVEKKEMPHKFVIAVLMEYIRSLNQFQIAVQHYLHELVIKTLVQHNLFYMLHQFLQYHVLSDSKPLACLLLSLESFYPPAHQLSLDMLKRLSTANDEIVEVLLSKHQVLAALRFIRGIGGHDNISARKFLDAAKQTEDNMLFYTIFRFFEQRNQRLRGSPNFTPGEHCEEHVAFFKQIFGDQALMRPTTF
- log2 fold change [1]: -0.036
- log2 fold change [2]: -0.011
- log2 fold change [3]: -0.013
- log2 fold change [19]: -0.029
- log2 fold change [4]: 0.024
- log2 fold change [5]: -0.051
- log2 fold change [6]: -0.056
- log2 fold change [7]: 0.012
- log2 fold change [8]: -0.062
- log2 fold change [9]: 0.035
- log2 fold change [10]: 0.027
- log2 fold change [11]: 0.005
- log2 fold change [12]: 0.008
- log2 fold change [13]: -0.002
- log2 fold change [14]: 0.003
- log2 fold change [15]: -0.02
- log2 fold change [16]: -0.057
- log2 fold change [20]: 0.035
- log2 fold change [17]: -0.007
- log2 fold change [18]: 0.036

Target: SEC24D isoform 2 (UniProt O94855)
UniProt O94855, sequence (O94855 whole entry, looked up): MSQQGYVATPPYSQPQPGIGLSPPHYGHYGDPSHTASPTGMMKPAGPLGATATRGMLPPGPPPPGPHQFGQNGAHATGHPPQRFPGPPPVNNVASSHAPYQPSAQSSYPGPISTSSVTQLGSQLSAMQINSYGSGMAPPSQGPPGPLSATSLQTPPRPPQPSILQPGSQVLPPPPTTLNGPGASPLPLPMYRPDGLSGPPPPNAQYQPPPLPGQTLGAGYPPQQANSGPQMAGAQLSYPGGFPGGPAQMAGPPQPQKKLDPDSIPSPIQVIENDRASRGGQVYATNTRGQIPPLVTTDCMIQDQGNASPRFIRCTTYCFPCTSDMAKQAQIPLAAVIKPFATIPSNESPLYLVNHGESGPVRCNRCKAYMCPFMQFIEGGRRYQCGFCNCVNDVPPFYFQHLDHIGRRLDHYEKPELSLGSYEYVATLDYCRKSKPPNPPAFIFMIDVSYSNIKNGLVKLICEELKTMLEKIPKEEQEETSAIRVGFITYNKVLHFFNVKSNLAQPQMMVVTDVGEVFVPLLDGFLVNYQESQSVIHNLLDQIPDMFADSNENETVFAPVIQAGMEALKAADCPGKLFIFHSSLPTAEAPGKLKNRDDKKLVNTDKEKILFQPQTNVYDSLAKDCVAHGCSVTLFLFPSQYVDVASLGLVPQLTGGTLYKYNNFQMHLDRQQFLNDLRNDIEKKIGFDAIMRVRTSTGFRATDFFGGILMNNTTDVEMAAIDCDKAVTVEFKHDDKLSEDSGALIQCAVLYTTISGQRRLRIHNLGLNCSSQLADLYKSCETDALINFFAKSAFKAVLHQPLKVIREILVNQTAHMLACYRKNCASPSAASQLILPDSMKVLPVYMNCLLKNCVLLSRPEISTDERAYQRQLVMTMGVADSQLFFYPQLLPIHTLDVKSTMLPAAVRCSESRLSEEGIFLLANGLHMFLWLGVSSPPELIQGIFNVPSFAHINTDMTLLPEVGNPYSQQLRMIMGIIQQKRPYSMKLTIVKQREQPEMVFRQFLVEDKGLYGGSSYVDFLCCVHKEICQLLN
- log2 fold change [1]: 0.016
- log2 fold change [2]: -0.03
- log2 fold change [3]: 0
- log2 fold change [19]: 0.031
- log2 fold change [4]: 0.017
- log2 fold change [5]: -0.02
- log2 fold change [6]: 0.005
- log2 fold change [7]: 0
- log2 fold change [8]: -0.026
- log2 fold change [9]: -0.019
- log2 fold change [10]: -0.006
- log2 fold change [11]: -0.016
- log2 fold change [12]: -0.004
- log2 fold change [13]: -0.029
- log2 fold change [14]: 0.002
- log2 fold change [15]: 0.01
- log2 fold change [16]: 0.001
- log2 fold change [20]: -0.012
- log2 fold change [17]: -0.004
- log2 fold change [18]: 0.006

Target: RIOK1 (UniProt Q9BRS2)
UniProt Q9BRS2, sequence (Q9BRS2 whole entry, looked up): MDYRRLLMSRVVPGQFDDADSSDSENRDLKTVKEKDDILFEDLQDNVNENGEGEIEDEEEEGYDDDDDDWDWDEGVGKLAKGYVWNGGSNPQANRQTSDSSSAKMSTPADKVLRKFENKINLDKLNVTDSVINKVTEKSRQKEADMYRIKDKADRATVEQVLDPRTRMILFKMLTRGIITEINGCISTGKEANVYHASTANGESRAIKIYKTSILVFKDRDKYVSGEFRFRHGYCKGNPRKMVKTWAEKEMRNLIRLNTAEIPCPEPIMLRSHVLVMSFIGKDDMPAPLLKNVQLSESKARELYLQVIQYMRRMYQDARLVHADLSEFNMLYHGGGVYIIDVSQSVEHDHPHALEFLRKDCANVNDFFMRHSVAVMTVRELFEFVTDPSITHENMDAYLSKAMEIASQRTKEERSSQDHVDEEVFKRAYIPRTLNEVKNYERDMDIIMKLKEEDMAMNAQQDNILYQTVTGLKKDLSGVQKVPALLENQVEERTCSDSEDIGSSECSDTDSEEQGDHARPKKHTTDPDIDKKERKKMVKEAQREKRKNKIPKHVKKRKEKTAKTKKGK
- log2 fold change [1]: -0.044
- log2 fold change [2]: 0.197
- log2 fold change [3]: -0.015
- log2 fold change [19]: 0.92 (active)
- log2 fold change [4]: 0.037
- log2 fold change [5]: -0.138
- log2 fold change [6]: 0.008
- log2 fold change [7]: 0.025
- log2 fold change [8]: -0.056
- log2 fold change [9]: -0.134
- log2 fold change [10]: -0.018
- log2 fold change [11]: 0.06
- log2 fold change [12]: -0.018
- log2 fold change [13]: 0.072
- log2 fold change [14]: 0.008
- log2 fold change [15]: -0.007
- log2 fold change [16]: 0.003
- log2 fold change [20]: -0.012
- log2 fold change [17]: -0.033
- log2 fold change [18]: -0.072

Target: REEP6 (UniProt Q96HR9)
UniProt Q96HR9, sequence (Q96HR9 whole entry, looked up): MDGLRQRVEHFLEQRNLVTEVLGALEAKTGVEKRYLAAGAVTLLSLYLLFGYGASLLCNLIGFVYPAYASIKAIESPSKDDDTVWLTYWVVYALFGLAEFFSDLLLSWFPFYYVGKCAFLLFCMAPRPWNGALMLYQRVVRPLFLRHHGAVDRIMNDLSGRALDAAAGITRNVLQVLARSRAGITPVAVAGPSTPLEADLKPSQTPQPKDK
- log2 fold change [1]: 0.066
- log2 fold change [2]: 0.047
- log2 fold change [3]: -0.04
- log2 fold change [19]: -0.269
- log2 fold change [4]: -0.006
- log2 fold change [5]: 0.056
- log2 fold change [6]: 0.097
- log2 fold change [7]: 0.052
- log2 fold change [8]: -0.031
- log2 fold change [9]: 0.078
- log2 fold change [10]: 0.058
- log2 fold change [11]: 0.1
- log2 fold change [12]: 0.204
- log2 fold change [13]: 0.041
- log2 fold change [14]: 0.009
- log2 fold change [15]: -0.072
- log2 fold change [16]: 0.001
- log2 fold change [20]: -0.03
- log2 fold change [17]: 0.155
- log2 fold change [18]: -0.023

Target: RAPGEF4 (UniProt Q8WZA2)
UniProt Q8WZA2, sequence (Q8WZA2 whole entry, looked up): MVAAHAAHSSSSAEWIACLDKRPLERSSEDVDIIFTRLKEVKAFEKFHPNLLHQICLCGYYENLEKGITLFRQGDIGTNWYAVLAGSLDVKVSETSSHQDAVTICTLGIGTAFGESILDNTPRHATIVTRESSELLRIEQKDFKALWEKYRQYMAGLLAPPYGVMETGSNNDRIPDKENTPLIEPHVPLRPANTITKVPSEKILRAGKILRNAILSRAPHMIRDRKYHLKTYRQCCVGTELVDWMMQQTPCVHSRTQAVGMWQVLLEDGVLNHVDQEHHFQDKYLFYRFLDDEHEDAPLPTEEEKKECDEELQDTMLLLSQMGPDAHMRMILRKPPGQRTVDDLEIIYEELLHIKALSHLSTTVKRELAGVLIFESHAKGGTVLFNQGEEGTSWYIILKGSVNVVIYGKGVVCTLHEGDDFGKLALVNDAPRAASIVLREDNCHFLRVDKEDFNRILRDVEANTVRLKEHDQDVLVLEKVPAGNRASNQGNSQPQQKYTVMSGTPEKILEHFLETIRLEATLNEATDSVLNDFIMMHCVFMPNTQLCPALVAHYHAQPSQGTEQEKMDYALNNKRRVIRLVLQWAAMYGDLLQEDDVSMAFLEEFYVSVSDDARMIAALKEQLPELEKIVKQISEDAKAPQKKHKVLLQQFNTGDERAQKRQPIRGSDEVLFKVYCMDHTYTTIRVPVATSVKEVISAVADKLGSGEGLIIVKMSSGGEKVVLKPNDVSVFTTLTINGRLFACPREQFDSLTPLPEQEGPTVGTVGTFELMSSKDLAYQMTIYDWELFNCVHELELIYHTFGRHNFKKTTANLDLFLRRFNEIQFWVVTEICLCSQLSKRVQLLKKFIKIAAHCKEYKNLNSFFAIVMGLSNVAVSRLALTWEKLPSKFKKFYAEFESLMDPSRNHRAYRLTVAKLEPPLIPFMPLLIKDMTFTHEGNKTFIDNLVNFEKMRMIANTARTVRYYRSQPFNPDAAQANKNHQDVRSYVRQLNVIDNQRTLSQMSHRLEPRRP
- log2 fold change [1]: -0.061
- log2 fold change [2]: 0.047
- log2 fold change [3]: -0.24
- log2 fold change [19]: -0.804 (active)
- log2 fold change [4]: 0.104
- log2 fold change [5]: 0.38
- log2 fold change [6]: -0.088
- log2 fold change [7]: -0.041
- log2 fold change [8]: -0.212
- log2 fold change [9]: 0.543
- log2 fold change [12]: -0.092
- log2 fold change [14]: -0.061
- log2 fold change [15]: -0.491
- log2 fold change [20]: 0.16
- log2 fold change [17]: 0.064
- log2 fold change [18]: -0.192
